CDC25B CDK2 inh: human CDC25B-CDK2/CyclinA binding inhibition; P30305+P24941; HTRF CDC25B-CDK2/CyclinA binding, anti-His/anti-Flag; stronger effect = higher value; z-score (no concentration beside the values); 94,000 tested, 0.72% active; in the data active = z-score above about 3.2
HIV TAR-Tat: HIV-1 TAR-Tat binding disruption | z-score (concentration not given with the values) | HIV-1 TAR RNA, Tat peptide displacement FRET; stronger effect = higher value | AID 1259389 | 100,000 tested, 0.6% active; active = z-score of 3 or more in at least 2 runs
An asterisk follows results filed as active; . = no result shown. A selection: hits, their analogues and other compounds. The true share with any hit is near 0.86%.

SMILES	CDC25B CDK2 inh	HIV TAR-Tat
Cc1ccc(-c2cc3c4c(C)n(C)c(C)c4c(C)nn3c2)o1	16*	36*
O=C1CC(c2ccco2)Cc2[nH]c(=O)c(-c3nc(-c4ccccc4)cs3)cc21 (centres undefined)	17*	-4.4
COc1cccc(Nc2cc(N3CCOCC3)c3noc4c3c2C(=O)c2ccccc2-4)c1	-2.1	1.4
CN1C2CCC1CC(NC(=O)Nc1ccc(OC(F)(F)F)cc1)C2 (centres undefined)	-1.5	.
Cn1nnnc1SCCCNCc1ccccc1F	0.49	0.69
CN(Cc1ccccc1)C(=O)c1c2c(nc3ccccc13)C(=O)N(C1CCCCC1)C2	.	1.2
COc1cc(/C=C/C(=O)O)ccc1O	.	1.5
O=C(/C=C/c1ccc(O)c(O)c1)O[C@H](Cc1ccc(O)c(O)c1)C(=O)O	.	17*
CCOC(=O)c1c(S(=O)(=O)N2CCCC(C(=O)N3CCOCC3)C2)c(C)n(C)c1C (centres undefined)	.	2.7
CCOC(=O)c1cc(-c2ccc(S(=O)(=O)N3c4ccccc4CC3C)s2)on1 (centres undefined)	.	-0.29
CCc1ccc(C2c3c(oc4ccc(Cl)cc4c3=O)C(=O)N2CCCN2CCOCC2)cc1 (centres undefined)	-2.1	0.29
NC1=NC2(CCCCC2)N(c2ccccc2Cl)C(N)=N1	-0.29	.
CC(=O)Oc1ccc2ccccc2c1-c1c(OC(C)=O)ccc2ccccc12	-2	-0.52
Cc1cc(C)n(CC(C)O)c(=O)c1C#N (centres undefined)	16*	0.95
COc1ccc(C(=O)CSc2nnc(-c3ccco3)c(-c3ccco3)n2)cc1	-1.2	20*
Cc1nnc(NC(=O)c2cc(-c3ccc(Cl)cc3)nc3ccccc23)s1	-4.8	.
Cc1ccc(C)c(N2CCN(Cc3nnc(-c4ccccc4C)o3)CC2)c1	-0.19	0.87
CCCc1cc(C(N)=S)ccn1	.	22*
N#Cc1cc(-c2ccccc2)oc1N	-1.4	.
Cc1cc2oc(C(=O)Nc3ccc(S(=O)(=O)Nc4onc(C)c4C)cc3)cc(=O)c2cc1C	-0.43	4.4*
Cc1onc(-c2ccccc2)c1NC(=O)Nc1ccccc1N1CCOCC1	-1.6	.
CCCN1CCN(c2ncc3c(n2)CCN(CCc2ccccc2)C3)CC1	.	0.59
O=c1c(NCCc2ccc(Cl)cc2)c(-c2ccccc2)c1=O	.	6*
CS(=O)(=O)N1CCN(c2ccc(NC(=O)CN3C(=O)c4ccccc4S3(=O)=O)cc2)CC1	1.2	0.69
Cc1ccc2cc(-c3noc(-c4ccco4)n3)c(=O)[nH]c2c1	2	0.78
SMILES	CDC25B CDK2 inh	HIV TAR-Tat
COc1cc(C)c(C)cc1S(=O)(=O)N1CCc2cc3ccc(C)cc3nc21	-1.4	0
COc1ccc(C(C)=O)cc1Oc1ccc(C)cc1	-1.4	.
Cc1cc(C)c2c(=O)cc(CSc3nccn3Cc3ccccc3)[nH]c2c1	.	-1.6
COc1ccc(N2CSC3=C(C#N)C(c4ccc(SC)cc4)CC(=O)N3C2)c(OC)c1 (centres undefined)	2.5	-0.01
C(=C\c1nn2c(-c3ccncc3)nnc2s1)/c1ccco1	-1	26*
CCCc1cc(=O)n2nc(N(C)CC(=O)NCCCN3CCCC3=O)sc2n1	-1.6	0.89
Cc1nn2c(=O)cc(CSc3ncn[nH]3)nc2s1	.	-0.07
Cc1cc(O)c(C=O)c2c1C(=O)Oc1c(C)c(O)c3c(c1O2)C(O)OC3=O (centres undefined)	.	4*
O=C(CSc1n[nH]c(-c2ccccc2)n1)c1ccc(Cl)cc1	-1.4	.
O=C1c2ccccc2C(Nc2cccnc2)N1c1ccccn1 (centres undefined)	9.9*	-0.14
c1coc(C2Oc3ccccc3C3CC(c4cccs4)=NN32)c1 (centres undefined)	-1.5	.
O=C(CSc1nc(-c2cccs2)nc2cc(=O)[nH]n12)Nc1ccccc1	.	0.68
CCN(CC)Cc1ccc(O)c2ncccc12	13*	1.3
O=C1c2ccccc2C(Nc2cccnc2)N1c1cccnc1 (centres undefined)	-0.21	-0.44
S=C1CCCN1c1ccccc1	-2.5	.
Cc1ccc(C)c(N2CCN(c3c(-c4ccc(C)c(C)c4)c(=O)c3=O)CC2)c1	.	13*
CCN1CCN(c2cc(N3CCCCC3)c3c4c(onc24)-c2ccccc2C3=O)CC1	1.2	-4.5
N#CC1=C2SCN(C3CCCCC3)CN2C(=O)CC1c1ccc(F)cc1 (centres undefined)	0.26	1.4
CC1SCC(=NOC(=O)c2ccccc2Cl)CS1 (centres undefined)	13*	.
CC(C)CC(C(=O)N1CCN(C)CC1)N1Cc2ccccc2C1=O (centres undefined)	.	2.3

Screening results deposited in PubChem BioAssay by Center for Chemical Genomics, University of Michigan.
